PubChem BioAssay (NCATS)
Results filed as inconclusive are left out. Calls of active or inactive are those of the source. Calls follow the shape of the dose curve; as a rule, active = well fitted cell-killing curve with a large enough effect; inconclusive = small, poorly fitted or top-dose-only effect, or effect the other way; inactive = flat fitted curve, though single readings scatter. Where a SMILES comes first, the peptide text is derived from it. [ ]: non-standard residue; d: D form. ξ: configuration not given here. ξPhe(βξ-Me) = CC(c1ccccc1)C(N)C(=O)O; GABA = NCCCC(=O)O

How the values were obtained:
Experiment in all cases: Primary qHTS to identify gynecologic anti-cancer compounds using libraries of approved drugs and bioactive compounds (AID 1345084); also: nearly all actives have a fitted effect of over 55% in size
C33A = conditions: Gynecologic cancer cell panel viability, ATPlite luminescence, 48 h; series mostly up to 57.5 µM
Procedure, shortened: (§1)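 ATP-based viability (ATPlite), 1,000 cells/well, 16 h pre-incubation, 48 h compound at 37 C, 5% CO2, 15 min RT before read.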

CAOV3 = conditions: Gynecologic cancer cell panel viability, ATPlite luminescence, 48 h; series mostly up to 57.5 µM
Procedure, shortened: as §1

CASKI = conditions: Gynecologic cancer cell panel viability, ATPlite luminescence, 48 h; series mostly up to 57.5 µM
Procedure, shortened: as §1

Es-2 = conditions: Gynecologic cancer cell panel viability, ATPlite luminescence, 48 h; series mostly up to 57.5 µM
Procedure, shortened: as §1

HeLa = conditions: Gynecologic cancer cell panel viability, ATPlite luminescence, 48 h; series mostly up to 57.5 µM
Procedure, shortened: as §1

Hek293T = conditions: Gynecologic cancer cell panel viability, ATPlite luminescence, 48 h, control line for the selectivity index; series mostly up to 57.5 µM
Procedure, shortened: as §1

JEG-3 = conditions: Gynecologic cancer cell panel viability, ATPlite luminescence, 48 h; series mostly up to 57.5 µM
Procedure, shortened: as §1

OV90 = conditions: Gynecologic cancer cell panel viability, ATPlite luminescence, 48 h; series mostly up to 57.5 µM
Procedure, shortened: as §1

PA-1 = conditions: Gynecologic cancer cell panel viability, ATPlite luminescence, 48 h; series mostly up to 57.5 µM
Procedure, shortened: as §1

SKOV3 = conditions: Gynecologic cancer cell panel viability, ATPlite luminescence, 48 h; series mostly up to 57.5 µM
Procedure, shortened: as §1

Tov-21-G = conditions: Gynecologic cancer cell panel viability, ATPlite luminescence, 48 h; series mostly up to 57.5 µM
Procedure, shortened: as §1

Tov112D = conditions: Gynecologic cancer cell panel viability, ATPlite luminescence, 48 h; series mostly up to 57.5 µM
Procedure, shortened: as §1
% is scaled to controls: 0 for no effect and ±100 for the full control effect.

COC1CC(O[C@H]2CC[C@@]3(C)C(=CC[C@]4(O)C3[C@H](OC(C)=O)[C@@H](OC(=O)c3ccccc3)[C@]3(C)[C@@H](C(C)=O)CC[C@@]34O)C2)OC(C)C1OC1CC(OC)C(OC2CC(OC)C(OC3OC(C)C(OC4OC(CO)C(O)C(O)C4O)C(OC)C3O)C(C)O2)C(C)O1 (stereo not given in full)
inactive: activity change, negative = cytotoxicity (C33A) -6.27% [at 6.55 µM] | activity change, negative = cytotoxicity (CAOV3) -1.71% [at 6.55 µM] | activity change, negative = cytotoxicity (CASKI) -17.5% [at 6.55 µM] | activity change, negative = cytotoxicity (Es-2) 3.59% [at 6.55 µM] | activity change, negative = cytotoxicity (HeLa) -1.12% [at 6.55 µM] | activity change, negative = cytotoxicity (Hek293T) -1.35% [at 6.55 µM] | activity change, negative = cytotoxicity (JEG-3) -8.02% [at 6.55 µM] | activity change, negative = cytotoxicity (OV90) 7.55% [at 6.55 µM] | activity change, negative = cytotoxicity (PA-1) -5.59% [at 6.55 µM] | activity change, negative = cytotoxicity (SKOV3) 11% [at 6.55 µM] | activity change, negative = cytotoxicity (Tov-21-G) -0.609% [at 6.55 µM] | activity change, negative = cytotoxicity (Tov112D) 2.04% [at 6.55 µM]

CC(=O)OC1C(c2ccccc2)CCC(c2ccccc2)C1OC(C)=O (stereo not given)
inactive: Potency (C33A) | Potency (CAOV3) | Potency (CASKI) | Potency (Es-2) | Potency (HeLa) | Potency (Hek293T) | Potency (JEG-3) | Potency (OV90) | Potency (PA-1) | Potency (SKOV3) | Potency (Tov-21-G) | Potency (Tov112D)

COc1ccc2cc(C(C)C(=O)Oc3ccc(C(N)=S)cc3)ccc2c1 (stereo not given)
inactive: Potency (C33A) | Potency (CAOV3) | Potency (CASKI) | Potency (Es-2) | Potency (HeLa) | Potency (Hek293T) | Potency (JEG-3) | Potency (OV90) | Potency (PA-1) | Potency (SKOV3) | Potency (Tov-21-G) | Potency (Tov112D)

CCC(C)C(=O)OC1CC(C)C=C2C=CC(C)C(CCC(O)CC(O)CC(=O)O)C21 (stereo not given)
inactive: Potency (C33A) | Potency (CAOV3) | Potency (CASKI) | Potency (Es-2) | Potency (HeLa) | Potency (Hek293T) | Potency (JEG-3) | Potency (OV90) | Potency (PA-1) | Potency (SKOV3) | Potency (Tov-21-G) | Potency (Tov112D)

Cn1c2ccc(F)cc2c2c(C(=O)N3CCCC3)cn(-c3ccccc3)c(=O)c21
inactive: Potency (C33A) | Potency (CAOV3) | Potency (CASKI) | Potency (Es-2) | Potency (HeLa) | Potency (Hek293T) | Potency (JEG-3) | Potency (OV90) | Potency (PA-1) | Potency (SKOV3) | Potency (Tov-21-G) | Potency (Tov112D)

CC1(C)CCC(C)(C)c2cc(C3(c4ccc(C(=O)O)cc4)OCCO3)ccc21
inactive: Potency (C33A) | Potency (CAOV3) | Potency (CASKI) | Potency (Es-2) | Potency (HeLa) | Potency (Hek293T) | Potency (JEG-3) | Potency (OV90) | Potency (PA-1) | Potency (SKOV3) | Potency (Tov-21-G) | Potency (Tov112D)

C=C1OC2CC(C(=O)O)C=CC2NC1=O (stereo not given)
inactive: Potency (C33A) | Potency (CAOV3) | Potency (CASKI) | Potency (Es-2) | Potency (HeLa) | Potency (Hek293T) | Potency (JEG-3) | Potency (OV90) | Potency (PA-1) | Potency (SKOV3) | Potency (Tov-21-G) | Potency (Tov112D)

CC1NC(=O)CCCNC(=O)C(Cc2c[nH]c3ccccc23)NC(=O)C(C)NC(=O)C(C(C)C)NC(=O)C(C(C)c2ccccc2)NC(=O)C(C(C)C)NC1=O (stereo not drawn) (cyclo([GABA]AV[ξPhe(βξ-Me)]VAW); configuration not given here)
inactive: Potency (C33A) | Potency (CAOV3) | Potency (CASKI) | Potency (Es-2) | Potency (HeLa) | Potency (Hek293T) | Potency (JEG-3) | Potency (OV90) | Potency (PA-1) | Potency (SKOV3) | Potency (Tov-21-G) | Potency (Tov112D)

Cn1ncnc1COc1nn2c(-c3cc(F)ccc3F)nnc2cc1C(C)(C)C
inactive: Potency (C33A) | Potency (CAOV3) | Potency (CASKI) | Potency (Es-2) | Potency (HeLa) | Potency (Hek293T) | Potency (JEG-3) | Potency (OV90) | Potency (PA-1) | Potency (SKOV3) | Potency (Tov-21-G) | Potency (Tov112D)

COc1cccc2cc3c(c(O[C@@H]4O[C@H](CO[C@@H]5O[C@H](CO)[C@@H](O)[C@H](O)[C@H]5O)[C@@H](O)[C@H](O)[C@H]4O)c12)C(C)OC3=O (stereo not given in full)
inactive: Potency (C33A) | Potency (CAOV3) | Potency (CASKI) | Potency (Es-2) | Potency (HeLa) | Potency (Hek293T) | Potency (JEG-3) | Potency (OV90) | Potency (PA-1) | Potency (SKOV3) | Potency (Tov-21-G) | Potency (Tov112D)

CC(C)CC1NC(=O)C2CC3(O)c4ccccc4NC3N2C1=O (stereo not given)
inactive: Potency (C33A) | Potency (CAOV3) | Potency (CASKI) | Potency (Es-2) | Potency (HeLa) | Potency (Hek293T) | Potency (JEG-3) | Potency (OV90) | Potency (PA-1) | Potency (SKOV3) | Potency (Tov-21-G) | Potency (Tov112D)

COc1cc(O)c2c(c1)C1=C[C@H](O)[C@@H](O)C[C@]1(C)OC2=O
inactive: Potency (C33A) | Potency (CAOV3) | Potency (CASKI) | Potency (Es-2) | Potency (HeLa) | Potency (Hek293T) | Potency (JEG-3) | Potency (OV90) | Potency (PA-1) | Potency (SKOV3) | Potency (Tov-21-G) | Potency (Tov112D)

CC(=O)O[C@H]1C[C@@]2(C)[C@@H](CC[C@H]3[C@@]4(C)C=CC(=O)[C@@H](C)[C@@H]4[C@H](O)C(=O)[C@@]32C)/C1=C(/CCC=C(C)C)C(=O)O
inactive: Potency (C33A) | Potency (CAOV3) | Potency (CASKI) | Potency (Es-2) | Potency (HeLa) | Potency (Hek293T) | Potency (JEG-3) | Potency (OV90) | Potency (PA-1) | Potency (SKOV3) | Potency (Tov-21-G) | Potency (Tov112D)

CC1=CC2/C=C(\C)CC[C@@H](O)[C@@H](O)[C@@H]3O[C@@H]3C(=O)[C@]23C(=O)N[C@@H](CC(C)C)[C@@H]3[C@@H]1C (stereo not given in full)
inactive: Potency (C33A) | Potency (CAOV3) | Potency (CASKI) | Potency (Es-2) | Potency (HeLa) | Potency (Hek293T) | Potency (JEG-3) | Potency (OV90) | Potency (PA-1) | Potency (SKOV3) | Potency (Tov-21-G) | Potency (Tov112D)

CC(=O)N[C@H]1[C@H](O[C@H]2CC[C@@]3(C)C(CC[C@]4(C)C3CC=C3[C@@H]5CC(C)(C)CC[C@]5(C(=O)OC5OCC(O)C(O)C5O)CC[C@]34C)C2(C)C)O[C@H](COC2OC(C)C(O)C(OC3OC(C)C(O)C(O)C3O)C2O)[C@@H](O)[C@@H]1O (stereo not given in full)
inactive: activity change, negative = cytotoxicity (C33A) -0.0854% [at 11.6 µM] | activity change, negative = cytotoxicity (CAOV3) 0.431% [at 11.6 µM] | activity change, negative = cytotoxicity (CASKI) 5.69% [at 11.6 µM] | activity change, negative = cytotoxicity (Es-2) 4.54% [at 11.6 µM] | activity change, negative = cytotoxicity (HeLa) 1.75% [at 11.6 µM] | activity change, negative = cytotoxicity (Hek293T) 4.04% [at 11.6 µM] | activity change, negative = cytotoxicity (JEG-3) 1.81% [at 11.6 µM] | activity change, negative = cytotoxicity (OV90) 3.41% [at 11.6 µM] | activity change, negative = cytotoxicity (PA-1) 5.97% [at 11.6 µM] | activity change, negative = cytotoxicity (SKOV3) 2.42% [at 11.6 µM] | activity change, negative = cytotoxicity (Tov-21-G) 2.63% [at 11.6 µM] | activity change, negative = cytotoxicity (Tov112D) 7.32% [at 11.6 µM]
